{
  "source": "PubChem BioAssay AID504861",
  "about": "(Broad Institute, 2011)",
  "note": "Hit rate of the full screen: of about 1,200 compounds, about 290 (24%) were called active. Inconclusive results (about 3%) are left out.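 Rule for the calls: active = compounds lowering cell viability signal with fitted half-maximal concentration at most ten times their highest tested concentration; inconclusive = flat fit with 30 to 70% signal loss, or poor fit; inactive = the rest.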 Not all results are given here. Measured potencies and affinities stand elsewhere.",
  "data": [
    {"experiment": "HEK293T cell viability reduction, dose response, cytotoxicity control for LMP1 NF-kB inhibitor project, CellTiter-Glo luminescence, cherry-picks (AID 504861)", "settings": "CellTiter-Glo ATP luminescence, 48 h; series mostly up to 26 µM", "values": [
      {"smiles": "CCC(C)n1ncn(-c2ccc(N3CCN(c4ccc(OCC5COC(Cn6cncn6)(c6ccc(Cl)cc6Cl)O5)cc4)CC3)cc2)c1=O", "note": "(centres undefined)", "outcome": "inactive"},
      {"smiles": "CC(=C/c1ccccc1)/C=N/n1c(-c2ccncc2)n[nH]c1=S", "outcome": "inactive"},
      {"smiles": "Cc1ccnc(NC(=O)c2cccc(NC(=O)c3ccc(Cl)c(Cl)c3)c2)c1", "outcome": "inactive"},
      {"smiles": "N/C(=N\\OC(=O)c1cccc(Br)c1)c1ccccn1", "outcome": "inactive"},
      {"smiles": "CCCc1c(C(=O)N/N=C(\\C)c2ccccn2)nnn1-c1nonc1N", "outcome": "inactive"},
      {"smiles": "O=C(O)c1ccc(C=NN=C2c3ccccc3-c3ccccc32)cc1", "outcome": "inactive"},
      {"smiles": "Cc1ccc(CCNC(=O)CCc2nc3ccccc3[nH]2)cc1", "outcome": "inactive"},
      {"smiles": "CCn1c2ccccc2c2cc(/C=N/n3c(-c4cc(C)[nH]n4)n[nH]c3=S)ccc21", "outcome": "inactive"},
      {"smiles": "O=C(O)c1cn2c3c(ccc(Cl)c3c1=O)OCC2", "outcome": "inactive"},
      {"smiles": "S=c1[nH]nc(C2CCCCC2)n1/N=C/c1ccncc1", "outcome": "inactive"},
      {"smiles": "CCN(CC)S(=O)(=O)c1ccc(N/N=C/c2ccc(O)cc2O)nc1", "outcome": "inactive"},
      {"smiles": "CCN(CC)S(=O)(=O)c1ccc(N=NC2=C(O)CCCC2=O)cc1", "outcome": "inactive"},
      {"smiles": "COC(=O)C1=NNC(C(=O)OC)C1c1ccccc1", "note": "(centres undefined)", "outcome": "inactive"},
      {"smiles": "COCCCNCC1C(Oc2ccc(Cl)cc2)C(=O)N1c1ccccc1C", "note": "(centres undefined)", "outcome": "inactive"},
      {"smiles": "COc1ccc(C(=O)Nc2cc(C)c(NC(=O)c3ccccc3OC)cn2)cc1", "outcome": "inactive"},
      {"smiles": "COc1ccccc1-n1cc([C@@H]2C[C@H]3CN(c4ccccc4)C(=O)[C@]34CCCN24)cn1", "outcome": "inactive"},
      {"smiles": "COc1ccc2cc(C(N)=O)/c(=N\\NC(=O)c3ccccc3)oc2c1", "outcome": "inactive"},
      {"smiles": "CCOC(=O)CNC(=O)CSc1nnc(NC(=O)c2ccc(C)cc2)s1", "outcome": "inactive"},
      {"smiles": "Nc1cc(=O)[nH]c(SCCSc2cc(Cl)ccc2Cl)n1", "outcome": "inactive"},
      {"smiles": "O=C(Nc1ccc(N2CCOCC2)cc1)c1cn2ccccc2n1", "outcome": "inactive"},
      {"smiles": "COc1cc(/C=C(\\C#N)c2ccccn2)ccc1OCc1ccccc1Cl", "outcome": "inactive"},
      {"smiles": "CN(C)CCN(Cc1ccc(Cl)cc1)c1ccccn1", "outcome": "inactive"},
      {"smiles": "CCn1c2ccccc2c2cc(/C=N/n3c(C)nnc3C)ccc21", "outcome": "inactive"},
      {"smiles": "Cn1cccc1C(=O)OCC(=O)Nc1ccc2c(c1)OCO2", "outcome": "inactive"},
      {"smiles": "Cc1ccc2oc(C(=O)Nc3ccc(S(=O)(=O)Nc4onc(C)c4C)cc3)c(C)c2c1", "outcome": "inactive"},
      {"smiles": "O=C(CN1C(=O)c2ccccc2S1(=O)=O)c1ccc(F)c(F)c1", "outcome": "inactive"},
      {"smiles": "CC(=O)c1sc(NC(=O)C2COc3ccccc3O2)nc1C", "note": "(centres undefined)", "outcome": "inactive"},
      {"smiles": "Cc1ccccc1NC(=O)CN1C(=O)S/C(=C\\c2cccn2-c2cccc(C(=O)O)c2)C1=O", "outcome": "inactive"},
      {"smiles": "O=C(O)/C=C/c1ccc2ccccc2n1", "outcome": "inactive"},
      {"smiles": "CCOC(=O)Nc1ccc2c(c1)N(C(=O)CN(C)C)c1ccccc1CC2", "outcome": "inactive"},
      {"smiles": "CCOCCCNC(=O)CN1C(=O)/C(=C\\c2ccc(C)cc2)Sc2ccccc21", "outcome": "inactive"},
      {"smiles": "CCN(c1ccccc1)S(=O)(=O)c1ccc(Cl)c(NC(=O)Nc2ccc(Cl)cc2C#N)c1", "outcome": "inactive"},
      {"smiles": "COc1ccc(-c2csc3ncnc(NCCO)c23)cc1", "outcome": "inactive"},
      {"smiles": "COC(=O)c1cc2n(n1)CCN(Cc1ccccc1Cl)C2=O", "outcome": "inactive"},
      {"smiles": "CC1CN(c2cc(=O)n(-c3ccccc3)c(=O)[nH]2)CC(C)O1", "note": "(centres undefined)", "outcome": "inactive"},
      {"smiles": "Cc1nn(-c2ccccc2)c(Cl)c1C(=O)N1CCN(c2ncnc3c2cnn3-c2ccccc2)CC1", "outcome": "inactive"},
      {"smiles": "CCc1cc2c(Sc3nc4ccccc4s3)ncnc2s1", "outcome": "inactive"},
      {"smiles": "CC1(C)Cc2c(ccc3ccccc23)/C(=C/C(=O)N2CCCCC2)N1", "outcome": "inactive"},
      {"smiles": "COc1ccc2cc(-c3cc(C(=O)O)c4ccccc4n3)ccc2c1", "outcome": "inactive"},
      {"smiles": "COc1ccc(NC(=O)NCCN2CCc3ccccc3C2)cc1", "outcome": "inactive"},
      {"smiles": "Cc1cc2cc(CN(Cc3ccco3)S(=O)(=O)c3c(C)ccc4nsnc34)c(=O)[nH]c2cc1C", "outcome": "inactive"},
      {"smiles": "CCCN(CC)c1ncnc2[nH]ncc12", "outcome": "inactive"},
      {"smiles": "COc1ccc(/C=N/Nc2cc(OC)ncn2)cc1", "outcome": "inactive"},
      {"smiles": "CN(C)c1ccc(C=Cc2ccnc3c(O)cccc23)cc1", "outcome": "inactive"},
      {"smiles": "COc1ccc(CC(C)NCC(O)c2ccc(O)c(NC=O)c2)cc1", "note": "(centres undefined)", "outcome": "inactive"},
      {"smiles": "COc1ccc(-n2c(SCC(=O)Nc3ccc4c(c3)OCO4)nc3c(c2=O)SCC3)cc1", "outcome": "inactive"},
      {"smiles": "CCOCCCn1cnc2c3cc(F)ccc3n(C)c2c1=O", "outcome": "inactive"},
      {"smiles": "CC(C)(C)n1nc(-c2ccc(Cl)cc2)c2c(N)ncnc21", "outcome": "inactive"},
      {"smiles": "CCc1ccc(/C=C2\\SC(=S)N(CCCC(=O)NC3=NCCS3)C2=O)cc1", "outcome": "inactive"},
      {"smiles": "CCOc1cc(/C=C2/C(=N)N3N=C(CC)SC3=NC2=O)ccc1OC(=O)c1ccco1", "outcome": "inactive"},
      {"smiles": "COc1ccc(-c2cc(C(=O)N3CCCC3)no2)cc1", "outcome": "inactive"},
      {"smiles": "O=Cc1ccc(-c2cccs2)s1", "outcome": "inactive"},
      {"smiles": "COC(=O)c1ccc(CSc2nc3c(c(=O)n2-c2ccc(C)cc2)SCC3)o1", "outcome": "inactive"},
      {"smiles": "Cc1ccc(-n2cc(C(=O)c3ccccc3O)cn2)cc1", "outcome": "inactive"},
      {"smiles": "COc1ccc(C(=O)N=c2nc3ccccn3s2)cc1", "outcome": "inactive"},
      {"smiles": "CC(=O)c1cc(C(=O)Nc2ccc(C(=O)O)cc2)oc1C", "outcome": "inactive"},
      {"smiles": "COc1ccc(NC(=O)/C(C#N)=C/c2cc(C)n(-c3ccc(N4CCOCC4)c([N+](=O)[O-])c3)c2C)cc1", "outcome": "inactive"},
      {"smiles": "CCOC(=O)c1c(CSc2nc(C)cc(C)c2C#N)n(C)c2cc(Br)c(OC(C)=O)cc12", "outcome": "inactive"},
      {"smiles": "Cc1nc(SCC(=O)c2cccc([N+](=O)[O-])c2)n[nH]1", "outcome": "inactive"},
      {"smiles": "CCOc1ccc(Nc2ncnc3ccc([N+](=O)[O-])cc23)cc1", "outcome": "inactive"},
      {"smiles": "CC(NC(=O)CNC(=O)OCc1ccccc1)C(=O)N1CC(O)CC1C(=O)OCc1ccccc1", "note": "(centres undefined)", "outcome": "inactive"},
      {"smiles": "CC(C)(C)OC(=O)N1Cc2ccccc2C[C@H]1C(=O)NCC(=O)Nc1ccc2c(c1)OCCO2", "outcome": "inactive"},
      {"smiles": "COc1ccc(-n2cnc3c(cnn3CCC#N)c2=N)cc1", "outcome": "inactive"},
      {"smiles": "Cc1ccn2c(c1)nc(=S)n2C(=O)c1ccccc1", "outcome": "inactive"},
      {"smiles": "COc1ccc(NC(=O)c2cc3c(CO)cnc(C)c3oc2=Nc2cccc(F)c2)c(OC)c1", "outcome": "inactive"},
      {"smiles": "N#Cc1c(Nc2ccccc2)sc(C(=O)c2ccc(F)cc2)c1N", "outcome": "inactive"},
      {"smiles": "C=CCn1c(SCc2csc(C)n2)nc2sc3c(c2c1=O)CCCC3", "outcome": "inactive"},
      {"smiles": "CCn1c2ccccc2c2cc(/C=N/n3cn[nH]c3=S)ccc21", "outcome": "inactive"},
      {"smiles": "O=C1CC(c2cccs2)Cc2nc(NC(=O)C3CC3)ncc21", "note": "(centres undefined)", "outcome": "inactive"}
    ]}
  ]
}
